Results taken from PMC5540273 (PLoS ONE, 2017).

Experiments:
Details in all cases: concentration: 1 μM,replicates: in singlicate; n = 1
[1] = test system: T1, MEK5
T1 construct: gene MAP2K5

[2] = test system: T2, MEK6
T2 construct: gene MAP2K6

[3] = test system: MELK
[4] = test system: MERTK
[5] = test system: MET
[6] = test system: T3, MINK
T3 construct: gene MINK1

[7] = test system: MKK7
[8] = test system: MKNK1
[9] = test system: MKNK2
[10] = test system: T4, MLCK
T4 construct: gene MYLK3
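Note: KINOMEscan kinase panel screen.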

Row | Compound | %Inh [1] [%] | %Inh [2] [%] | %Inh [3] [%] | %Inh [4] [%] | %Inh [5] [%] | %Inh [6] [%] | %Inh [7] [%] | %Inh [8] [%] | %Inh [9] [%] | %Inh [10] [%]
1 | COC(=O)Nc1nc2cc(Oc3ccc(NC(=O)Nc4cc(C(F)(F)F)ccc4Cl)cc3)ccc2[nH]1.Cl [GW697465] | 78 | 0 | 0 | 96.3 | 84 | 0 | 0 | 51 | 92.8 | 0
2 | CNC(=O)c1ccccc1Nc1nc(Nc2cccc(CS(C)(=O)=O)c2)ncc1C.O=CO [GSK1520489] | 99.9 | 39 | 94.6 | 100 | 97.3 | 58 | 0 | 0 | 50 | 41
3 | Cc1ccc(C(=O)Nc2ccc(Oc3ccc4nc(NC(=O)C5CC5)cn4c3)c(F)c2)c(=O)n1-c1ccccc1 | 98.9 | 0 | 37 | 99.2 |  | 0 | 0 | 88 | 94.2 | 0
4 | Cc1ccc2c(-c3ccnc(Nc4ccc(C(F)(F)F)cc4)n3)cnn2n1 [GW819776] | 33 | 13 | 0 | 26 | 5 | 18 | 0 | 0 | 0 | 0
5 | CC(=O)Nc1ccc(-c2cc3ncnc(SCC(=O)O)c3s2)cc1 | 17 | 20 | 0 | 0 | 0 | 25 | 0 | 0 | 0 | 40
6 | OCCn1cc(-c2cnc3nnn(Cc4ccc5ncccc5c4)c3n2)cn1 | 0 | 0 | 32 | 0 | 79 | 0 | 0 | 0 | 0 | 13
7 | CCCC(=O)Nc1n[nH]c2ncccc12 [SB-601436] | 0 | 0 | 0 | 5 | 0 | 0 | 0 | 0 | 11 | 0
8 | CC(=O)c1c(-c2ccncc2)[nH]c(-c2ccncc2)c1C [GW493036] | 2 | 0 | 0 | 0 | 11 | 29 | 0 | 14 | 46 | 0
9 | CN(c1ccccc1CNc1nc(Nc2ccc3c(c2)CC(=O)N3)ncc1C(F)(F)F)S(C)(=O)=O | 17 | 93.9 | 94.3 | 97.3 | 86 | 48 | 0 | 0 | 0 | 43
10 | Cc1ccc(CC(=O)N2CCc3cc(-c4cn(C)c5ncnc(N)c45)ccc32)cc1 [GSK2634758] | 99.9 | 0 | 7 | 27 | 86 | 6 | 18 | 0 | 52 | 12
11 | COC(=O)c1cccc(NC(=O)NC2CCN(c3ccnc(Nc4cc(OC)c(OC)c(OC)c4)n3)C2)c1 (stereo not shown) [GSK1379767] | 98.8 | 4 | 0 | 40 | 19 | 3 | 21 | 12 | 32 | 12
12 | CN(c1cccc(CNc2nc(Nc3ccc4c(c3)CC(=O)N4)ncc2C(F)(F)F)c1)S(C)(=O)=O | 0 | 0 | 84 | 80 | 93.9 | 76 | 0 | 0 | 28 | 1
13 | C[C@@H](Oc1cc(-n2cnc3cc(-c4ccncc4)ccc32)sc1C(N)=O)c1ccccc1Cl [GSK479719] | 21 | 0 | 0 | 86 | 52 | 0 | 0 | 0 | 28 | 0
14 | C[C@@H]1CNc2c(sc3ccc4nc(-c5ccc(O)cc5)ccc4c23)C(=O)N1 | 67 | 13 | 0 | 62 | 92.7 | 61 | 0 | 27 | 34 | 52
15 | CS(=O)(=O)Nc1ccc(-c2ccnc3[nH]ccc23)cc1 [GSK993273] | 67 | 16 | 51 | 56 | 2 | 23 | 0 | 72 | 95.9 | 15
16 | O=C(Nc1n[nH]c2cc(-c3ccco3)ccc12)C1CC1 [SB-737447] | 76 | 0 | 0 | 0 | 0 | 63 | 0 | 0 | 39 | 78
17 | Cc1nnc(-c2ccc3occ(-c4ccc(S(C)=O)cc4)c3n2)o1 (stereo not shown) | 0 | 0 | 0 | 0 | 0 | 0 | 0 | 0 | 0 | 0
